Assays:
[1] = target: Death-associated protein kinase 1 (Homo sapiens) (UniProt P53355); conditions: at 10 µM
[2] = target: Death-associated protein kinase 2 (Homo sapiens) (UniProt Q9UIK4); conditions: at 1 µM
[3] = target: Death-associated protein kinase 2 (Homo sapiens) (UniProt Q9UIK4); conditions: at 10 µM
[4] = target: T1, Serine/threonine-protein kinase DCLK2 (Homo sapiens) (UniProt Q8N568); conditions: at 1 µM
T1 sequence (whole entry): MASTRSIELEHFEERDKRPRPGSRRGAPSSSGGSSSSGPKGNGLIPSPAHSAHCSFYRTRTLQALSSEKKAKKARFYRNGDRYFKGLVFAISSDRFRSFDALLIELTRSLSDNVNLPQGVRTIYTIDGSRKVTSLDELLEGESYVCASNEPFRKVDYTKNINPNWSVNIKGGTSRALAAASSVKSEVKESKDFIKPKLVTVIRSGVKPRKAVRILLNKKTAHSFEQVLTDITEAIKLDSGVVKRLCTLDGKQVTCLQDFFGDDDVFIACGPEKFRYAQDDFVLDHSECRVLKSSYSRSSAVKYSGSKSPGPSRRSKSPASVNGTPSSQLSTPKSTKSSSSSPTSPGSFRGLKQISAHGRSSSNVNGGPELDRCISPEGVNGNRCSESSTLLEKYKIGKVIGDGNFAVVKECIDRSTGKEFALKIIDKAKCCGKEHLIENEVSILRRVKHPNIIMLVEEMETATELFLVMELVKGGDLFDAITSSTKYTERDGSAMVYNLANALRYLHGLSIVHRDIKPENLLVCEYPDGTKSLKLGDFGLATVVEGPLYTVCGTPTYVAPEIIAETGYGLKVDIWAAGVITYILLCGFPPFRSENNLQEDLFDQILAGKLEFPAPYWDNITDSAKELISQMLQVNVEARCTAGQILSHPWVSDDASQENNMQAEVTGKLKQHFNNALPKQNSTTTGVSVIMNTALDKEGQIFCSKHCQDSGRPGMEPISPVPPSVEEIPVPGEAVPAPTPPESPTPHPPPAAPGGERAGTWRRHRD

[5] = target: T1, Serine/threonine-protein kinase DCLK2 (Homo sapiens); conditions: at 10 µM
[6] = target: T2, Discoidin domain-containing receptor 2 (Homo sapiens) (UniProt Q16832); conditions: at 1 µM
T2 sequence (whole entry): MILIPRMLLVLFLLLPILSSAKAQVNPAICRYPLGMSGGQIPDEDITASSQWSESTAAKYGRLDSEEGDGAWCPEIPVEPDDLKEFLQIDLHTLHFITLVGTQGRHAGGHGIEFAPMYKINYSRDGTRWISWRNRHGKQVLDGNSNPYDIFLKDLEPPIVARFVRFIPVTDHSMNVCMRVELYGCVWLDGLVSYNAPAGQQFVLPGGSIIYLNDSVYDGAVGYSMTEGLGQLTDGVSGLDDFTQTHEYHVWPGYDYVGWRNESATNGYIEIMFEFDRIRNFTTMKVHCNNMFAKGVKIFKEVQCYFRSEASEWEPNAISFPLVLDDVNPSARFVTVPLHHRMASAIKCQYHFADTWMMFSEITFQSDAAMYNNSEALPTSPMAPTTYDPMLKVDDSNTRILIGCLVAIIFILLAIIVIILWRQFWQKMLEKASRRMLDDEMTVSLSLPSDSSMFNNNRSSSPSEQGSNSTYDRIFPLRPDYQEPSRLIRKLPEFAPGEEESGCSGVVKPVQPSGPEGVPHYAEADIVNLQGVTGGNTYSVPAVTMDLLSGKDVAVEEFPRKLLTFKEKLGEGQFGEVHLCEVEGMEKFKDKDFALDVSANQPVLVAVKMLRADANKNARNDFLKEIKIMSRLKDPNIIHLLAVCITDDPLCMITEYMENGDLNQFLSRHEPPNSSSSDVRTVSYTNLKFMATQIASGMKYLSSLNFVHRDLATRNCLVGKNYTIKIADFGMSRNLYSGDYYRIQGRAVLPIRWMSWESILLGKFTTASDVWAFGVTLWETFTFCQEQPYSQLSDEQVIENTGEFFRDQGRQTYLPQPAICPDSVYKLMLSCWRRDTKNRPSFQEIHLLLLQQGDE

[7] = target: T2, Discoidin domain-containing receptor 2 (Homo sapiens); conditions: at 10 µM
[8] = target: T3, Myotonin-protein kinase (Homo sapiens) (UniProt Q09013); conditions: at 1 µM
T3 sequence (whole entry): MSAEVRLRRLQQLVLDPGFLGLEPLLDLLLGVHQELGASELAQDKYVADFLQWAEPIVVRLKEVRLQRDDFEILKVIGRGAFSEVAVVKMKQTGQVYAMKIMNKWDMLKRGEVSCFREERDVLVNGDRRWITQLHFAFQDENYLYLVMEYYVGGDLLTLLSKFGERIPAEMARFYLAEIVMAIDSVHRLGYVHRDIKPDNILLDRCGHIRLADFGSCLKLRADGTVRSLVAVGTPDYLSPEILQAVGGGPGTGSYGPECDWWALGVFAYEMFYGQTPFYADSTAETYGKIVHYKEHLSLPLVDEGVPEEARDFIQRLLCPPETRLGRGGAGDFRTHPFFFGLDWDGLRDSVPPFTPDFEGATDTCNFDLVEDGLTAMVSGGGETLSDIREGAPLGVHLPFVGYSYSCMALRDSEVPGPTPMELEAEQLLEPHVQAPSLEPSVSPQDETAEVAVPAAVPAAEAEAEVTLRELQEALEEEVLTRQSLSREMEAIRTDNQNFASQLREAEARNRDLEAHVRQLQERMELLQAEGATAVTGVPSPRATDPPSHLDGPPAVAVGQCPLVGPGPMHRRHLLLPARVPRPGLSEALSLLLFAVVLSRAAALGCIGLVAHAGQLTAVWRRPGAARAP

[9] = target: T3, Myotonin-protein kinase (Homo sapiens); conditions: at 10 µM
[10] = target: T4, Serine/threonine-protein kinase 17A (Homo sapiens) (UniProt Q9UEE5); conditions: at 1 µM
T4 sequence (whole entry): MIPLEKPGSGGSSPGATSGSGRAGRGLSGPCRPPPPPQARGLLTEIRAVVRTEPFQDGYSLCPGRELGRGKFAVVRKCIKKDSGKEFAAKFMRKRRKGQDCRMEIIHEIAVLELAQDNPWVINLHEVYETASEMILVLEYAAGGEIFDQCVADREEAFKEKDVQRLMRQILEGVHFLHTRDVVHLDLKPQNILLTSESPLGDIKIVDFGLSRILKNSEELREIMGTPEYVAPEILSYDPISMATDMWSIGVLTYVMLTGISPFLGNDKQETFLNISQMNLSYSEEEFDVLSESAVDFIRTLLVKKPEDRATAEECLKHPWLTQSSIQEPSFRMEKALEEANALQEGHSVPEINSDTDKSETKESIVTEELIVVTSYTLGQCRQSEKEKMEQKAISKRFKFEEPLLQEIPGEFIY

Sequence of Death-associated protein kinase 1 (Homo sapiens) (P53355 whole entry, looked up): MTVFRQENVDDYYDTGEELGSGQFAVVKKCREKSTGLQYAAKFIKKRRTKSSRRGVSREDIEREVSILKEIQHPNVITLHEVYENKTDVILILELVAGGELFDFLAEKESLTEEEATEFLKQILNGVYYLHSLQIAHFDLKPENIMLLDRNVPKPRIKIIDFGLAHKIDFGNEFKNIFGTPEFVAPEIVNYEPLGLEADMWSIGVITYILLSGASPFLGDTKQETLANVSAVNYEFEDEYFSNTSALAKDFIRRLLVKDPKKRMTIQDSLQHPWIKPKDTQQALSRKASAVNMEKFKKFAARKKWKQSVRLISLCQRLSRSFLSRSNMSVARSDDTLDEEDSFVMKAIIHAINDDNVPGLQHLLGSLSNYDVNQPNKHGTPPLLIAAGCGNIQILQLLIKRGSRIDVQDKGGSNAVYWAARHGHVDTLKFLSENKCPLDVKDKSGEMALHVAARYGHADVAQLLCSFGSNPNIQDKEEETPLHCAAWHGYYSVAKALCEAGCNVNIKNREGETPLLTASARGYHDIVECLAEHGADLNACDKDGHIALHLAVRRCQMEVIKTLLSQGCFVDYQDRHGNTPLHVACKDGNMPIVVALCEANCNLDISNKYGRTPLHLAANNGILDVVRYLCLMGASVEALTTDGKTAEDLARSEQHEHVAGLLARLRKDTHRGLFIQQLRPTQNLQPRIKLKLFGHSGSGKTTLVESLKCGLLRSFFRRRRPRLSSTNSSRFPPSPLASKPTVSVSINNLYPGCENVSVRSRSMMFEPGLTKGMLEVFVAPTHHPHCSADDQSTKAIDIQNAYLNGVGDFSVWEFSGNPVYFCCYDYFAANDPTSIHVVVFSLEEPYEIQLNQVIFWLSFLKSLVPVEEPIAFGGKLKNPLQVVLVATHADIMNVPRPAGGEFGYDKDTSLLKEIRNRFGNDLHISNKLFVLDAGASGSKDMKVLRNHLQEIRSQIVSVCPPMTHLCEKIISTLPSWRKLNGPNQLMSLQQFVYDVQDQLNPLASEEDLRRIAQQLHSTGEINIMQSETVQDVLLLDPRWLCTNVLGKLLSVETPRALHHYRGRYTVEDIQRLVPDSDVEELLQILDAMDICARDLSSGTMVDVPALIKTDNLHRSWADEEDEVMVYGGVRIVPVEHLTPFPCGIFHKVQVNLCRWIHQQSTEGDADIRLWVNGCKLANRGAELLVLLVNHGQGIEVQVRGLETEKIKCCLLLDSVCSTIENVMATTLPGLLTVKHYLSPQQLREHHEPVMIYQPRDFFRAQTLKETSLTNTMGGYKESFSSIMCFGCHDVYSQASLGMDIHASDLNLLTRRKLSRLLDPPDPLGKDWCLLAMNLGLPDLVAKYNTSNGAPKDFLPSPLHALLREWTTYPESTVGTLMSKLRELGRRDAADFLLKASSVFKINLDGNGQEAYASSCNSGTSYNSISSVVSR
Sequence of Death-associated protein kinase 2 (Homo sapiens) (Q9UIK4 whole entry, looked up): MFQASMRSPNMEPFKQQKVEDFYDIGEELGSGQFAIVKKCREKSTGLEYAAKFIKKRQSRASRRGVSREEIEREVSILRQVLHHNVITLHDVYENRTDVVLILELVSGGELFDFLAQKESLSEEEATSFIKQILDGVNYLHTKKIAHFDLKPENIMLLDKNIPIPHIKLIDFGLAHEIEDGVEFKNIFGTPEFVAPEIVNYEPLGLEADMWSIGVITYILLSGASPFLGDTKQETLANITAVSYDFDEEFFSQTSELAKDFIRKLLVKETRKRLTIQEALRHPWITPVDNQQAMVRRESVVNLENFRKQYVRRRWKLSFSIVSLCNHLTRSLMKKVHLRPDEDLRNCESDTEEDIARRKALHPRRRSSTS

SMILES	residual activity [1]	residual activity [2]	residual activity [3]	residual activity [4]	residual activity [5]	residual activity [6]	residual activity [7]	residual activity [8]	residual activity [9]	residual activity [10]
O=C1NC(=O)/C(=C/c2ccc3c(c2)OC(F)(F)O3)S1	81%	95%	96%	110%	66%	130%	105%	104%	104%	118%
CNc1cc2c(Nc3cccc(Br)c3)ncnc2cn1	60%	86%	69%	121%	97%	84%	68%	107%	113%	64%
Cc1cc(Nc2nc(-c3ccccc3)nc3ccccc23)n[nH]1	17%	56%	11%	99%	69%	71%	41%	111%	79%	42%
c1ccc(-c2n[nH]cc2-c2ccnc3ccccc23)nc1	88%	103%	–	–	101%	102%	98%	127%	140%	–
O=[N+]([O-])c1ccc(-c2nc(-c3ccc(F)cc3)c(-c3ccncc3)[nH]2)cc1	65%	108%	101%	117%	111%	77%	52%	96%	93%	116%
O=C1c2ccccc2-[n+]2ccc3c([nH]c4ccccc43)c21	84%	95%	96%	105%	94%	78%	84%	101%	80%	104%
Cc1cncc2cccc(S(=O)(=O)N3CCCN(C(=O)CN)C[C@H]3C)c12	85%	90%	–	66%	35%	126%	94%	–	–	–
c1ccc(-c2n[nH]c3c2oc2ccccc23)cc1	98%	–	–	82%	74%	–	–	146%	121%	43%
Oc1c2ccccc2c2c3c(cccc13)N=N2	68%	87%	43%	116%	51%	93%	92%	–	68%	6%
N#CC(C#N)=C(N)/C(C#N)=C/c1ccc(O)cc1	92%	99%	97%	94%	47%	116%	97%	–	148%	91%
Cc1nc(-c2ccccc2)c(-c2ccncc2)o1	95%	99%	–	124%	113%	50%	36%	104%	102%	120%
CCN(CC)C(=O)c1ccc(Nc2nc(OCC3CCCCC3)c3nc[nH]c3n2)cc1	54%	96%	68%	–	99%	93%	66%	–	–	23%
c1ccc2c(-c3ccncc3)c[nH]c2c1	91%	100%	–	75%	98%	–	97%	147%	132%	102%
CN(C)CCCn1cc(C2=C(c3c[nH]c4ccccc34)C(=O)NC2=O)c2ccccc21	75%	72%	33%	–	88%	113%	82%	31%	25%	108%
C[C@@H](N)[C@H]1CC[C@H](C(=O)Nc2ccncc2)CC1	104%	88%	85%	110%	87%	108%	105%	95%	95%	70%
COc1cc2ncnc(Nc3ccc(NC(=O)c4ccccc4)cc3)c2cc1OC	83%	98%	106%	99%	104%	–	89%	110%	145%	75%
O=c1cc(-c2cccc3c2Sc2ccccc2S3)oc(N2CCOCC2)c1	81%	106%	89%	118%	85%	93%	100%	120%	105%	106%
O=c1c2ccccc2[nH]c(=S)n1CCN1CCC(=C(c2ccc(F)cc2)c2ccc(F)cc2)CC1	62%	109%	104%	91%	79%	104%	87%	105%	108%	71%

From ChEMBL document CHEMBL2218924, “A broad activity screen in support of a chemogenomic map for kinase signalling research and drug discovery” (Biochem J, 2013)
